{
  "source": "the antibiotic and cytotoxicity screens of Wong et al. (2023)",
  "note": "The campaign covered roughly 39,000 compounds. About 3,300 (8.5%) were called active. Only a selection was taken, and actives are over-represented in it overall.",
  "data": [
    {"tested_on": "HepG2", "test": "cytotoxicity call (relative viability < 0.9)", "conditions": "10 µM", "values": [
      {"smiles": "C[C@H](CO)N1C[C@H](C)[C@H](CN(C)Cc2ccc(Cl)c(Cl)c2)Oc2ccc(NC(=O)Nc3ccc(C(F)(F)F)cc3)cc2CC1=O", "cytotoxicity call": "inactive"},
      {"smiles": "C[C@@H]1CN([C@@H](C)CO)C(=O)Cc2cc(NC(=O)Cc3ccccc3)ccc2O[C@H]1CN(C)C(=O)Nc1cccc2ccccc12", "cytotoxicity call": "inactive"},
      {"smiles": "CCOC(=O)c1nnn(-c2nonc2N)c1CN1CCSCC1", "cytotoxicity call": "inactive"},
      {"smiles": "C[C@@H]1CN([C@H](C)CO)S(=O)(=O)c2ccc(C#Cc3ccncc3)cc2O[C@H]1CN(C)C(=O)c1ccncc1", "cytotoxicity call": "active"},
      {"smiles": "C[C@@H]1CCCCO[C@H](CN(C)C(=O)Nc2ccc(C(F)(F)F)cc2)[C@@H](C)CN([C@H](C)CO)C(=O)c2cc(NS(=O)(=O)c3ccccc3)ccc2O1", "cytotoxicity call": "inactive"},
      {"smiles": "C/C(=N\\N)c1c(C)cc(C)[nH]c1=O", "cytotoxicity call": "inactive"},
      {"smiles": "Cc1ccc(S(=O)(=O)Nc2ccc3c(c2)C(=O)N([C@H](C)CO)C[C@H](C)[C@@H](CN(C)C(=O)NC2CCCCC2)OCCCC[C@H](C)O3)cc1", "cytotoxicity call": "inactive"},
      {"smiles": "C[C@H]1CN([C@@H](C)CO)S(=O)(=O)c2ccc(C#Cc3ccncc3)cc2O[C@@H]1CN(C)C(=O)C1CCCCC1", "cytotoxicity call": "active"},
      {"smiles": "C[C@@H]1CN([C@@H](C)CO)C(=O)c2cc(NC(=O)Nc3cccc4ccccc34)ccc2O[C@@H](C)CCCCO[C@H]1CN(C)CC1CCCCC1", "cytotoxicity call": "active"},
      {"smiles": "COc1ccc(S(=O)(=O)N(C)C[C@H]2OCCCC[C@@H](C)Oc3ccc(NC(=O)Nc4ccc(C(F)(F)F)cc4)cc3C(=O)N([C@H](C)CO)C[C@@H]2C)cc1", "cytotoxicity call": "inactive"},
      {"smiles": "CN1CCC[C@@H](CC2c3ccccc3Sc3ccccc32)C1", "cytotoxicity call": "active"},
      {"smiles": "CO[C@H]1CN(C)C(=O)c2cc(NS(C)(=O)=O)ccc2OC[C@H](C)N(C(=O)C2CCOCC2)C[C@@H]1C", "cytotoxicity call": "inactive"},
      {"smiles": "C/C=C/c1cccc(-c2nc(C(=O)NCc3cccc(OC)c3)cc3c2[C@@H](CCO)N([S@](=O)C(C)(C)C)C3)c1", "cytotoxicity call": "inactive"},
      {"smiles": "CC(C)NC(=O)N(C)C[C@@H]1Oc2ccc(NC(=O)CCCN(C)C)cc2C(=O)N([C@H](C)CO)C[C@H]1C", "cytotoxicity call": "inactive"},
      {"smiles": "Cc1noc(C)c1S(=O)(=O)N(C)C[C@@H]1OCCCC[C@@H](C)Oc2ccc(NC(=O)Nc3ccc(C(F)(F)F)cc3)cc2C(=O)N([C@H](C)CO)C[C@@H]1C", "cytotoxicity call": "inactive"},
      {"smiles": "C[C@H]1CN([C@@H](C)CO)C(=O)c2cc(NS(=O)(=O)c3ccccc3)ccc2O[C@H]1CN(C)Cc1ccc(Oc2ccccc2)cc1", "cytotoxicity call": "inactive"},
      {"smiles": "COc1ccc(NC(=O)Nc2ccc3c(c2)C(=O)N([C@H](C)CO)C[C@@H](C)[C@@H](CN(C)Cc2ccc(C(F)(F)F)cc2)OCCCC[C@H](C)O3)cc1", "cytotoxicity call": "inactive"},
      {"smiles": "CCNC(=O)C[C@H]1CC[C@@H]2[C@H](COC[C@@H](O)CN2C(=O)Nc2c(C)noc2C)O1", "cytotoxicity call": "inactive"},
      {"smiles": "Cc1ccc(S(=O)(=O)Nc2ccc3c(c2)C(=O)N([C@H](C)CO)C[C@H](C)[C@@H](CN(C)C(=O)Nc2ccc(C(F)(F)F)cc2)OCCCC[C@@H](C)O3)cc1", "cytotoxicity call": "inactive"},
      {"smiles": "COc1ccc(S(=O)(=O)N(C)C[C@H]2OCCCC[C@@H](C)Oc3ccc(NC(=O)Nc4ccc(F)cc4)cc3C(=O)N([C@@H](C)CO)C[C@@H]2C)cc1", "cytotoxicity call": "inactive"},
      {"smiles": "COCCOC(=O)N1C(=O)[C@@]2(c3cc(C#CC4=CCCCC4)ccc31)[C@H](C(=O)NC[C@H](O)c1ccccc1)[C@H]1C(=O)O[C@H](c3ccccc3)[C@H](c3ccccc3)N1[C@@H]2c1ccc(O)cc1", "cytotoxicity call": "inactive"},
      {"smiles": "C[C@@H]1CCCCO[C@@H](CN(C)CC2CCCCC2)[C@@H](C)CN([C@@H](C)CO)C(=O)c2cc(NS(=O)(=O)c3ccc(Cl)cc3)ccc2O1", "cytotoxicity call": "active"},
      {"smiles": "C[C@@H]1CCCCO[C@@H](CN(C)Cc2ccc3c(c2)OCO3)[C@H](C)CN([C@@H](C)CO)C(=O)c2cc(NC(=O)Nc3ccc4c(c3)OCO4)ccc2O1", "cytotoxicity call": "inactive"},
      {"smiles": "C[C@H](CO)N1C[C@H](C)[C@@H](CN(C)C(=O)Nc2cccc3ccccc23)OCCCC[C@H](C)Oc2ccc(NC(=O)C3CCCCC3)cc2C1=O", "cytotoxicity call": "inactive"},
      {"smiles": "O=C(NN=Cc1ccc([N+](=O)[O-])o1)c1ccc(O)cc1", "cytotoxicity call": "active"},
      {"smiles": "CCS(=O)(=O)Nc1ccc2c(c1)C(=O)N(C)[C@@H]1CC[C@H](CC(=O)NCc3ccc(OC)cc3)O[C@@H]1CO2", "cytotoxicity call": "inactive"},
      {"smiles": "C[C@H]1CN([C@@H](C)CO)C(=O)c2cc(C#CCN(C)C)cnc2O[C@H]1CN(C)S(=O)(=O)c1cn(C)cn1", "cytotoxicity call": "inactive"},
      {"smiles": "COc1ccc(NC(=O)N(C)C[C@H]2OCCCC[C@H](C)Oc3ccc(NC(=O)Nc4c(C)noc4C)cc3C(=O)N([C@H](C)CO)C[C@@H]2C)cc1", "cytotoxicity call": "inactive"},
      {"smiles": "CO[C@H]1CN(C)C(=O)c2cc(NS(=O)(=O)c3cn(C)cn3)ccc2OC[C@H](C)N(CC2CC2)C[C@H]1C", "cytotoxicity call": "inactive"},
      {"smiles": "C[C@@H]1CN([C@H](C)CO)S(=O)(=O)c2ccc(Br)cc2O[C@@H]1CN(C)CC1CCOCC1", "cytotoxicity call": "inactive"},
      {"smiles": "COc1ccc(NC(=O)N(C)C[C@@H]2OCCCC[C@H](C)Oc3ccc(NC(=O)c4ccncc4)cc3C(=O)N([C@@H](C)CO)C[C@H]2C)cc1", "cytotoxicity call": "inactive"},
      {"smiles": "CO[C@@H]1CN(C)C(=O)c2ccc(NC(=O)Nc3ccccc3)cc2OC[C@H](C)N(C(=O)CN(C)C)C[C@@H]1C", "cytotoxicity call": "inactive"},
      {"smiles": "Cc1noc(C)c1NC(=O)Nc1ccc2c(c1)C(=O)N([C@@H](C)CO)C[C@H](C)[C@H](CN(C)Cc1ccc(C(F)(F)F)cc1)O2", "cytotoxicity call": "inactive"},
      {"smiles": "Nc1ncnc2c1ncn2[C@H]1C[C@H](O)[C@@H](CO)O1", "cytotoxicity call": "inactive"},
      {"smiles": "C[C@H](CO)N1C[C@H](C)[C@H](CN(C)S(=O)(=O)c2cccs2)OCCCC[C@H](C)Oc2ccc(NS(=O)(=O)c3ccc(Cl)cc3)cc2C1=O", "cytotoxicity call": "inactive"},
      {"smiles": "C[C@@H]1CN([C@H](C)CO)C(=O)c2cc(NC(=O)Nc3ccc(C(F)(F)F)cc3)ccc2O[C@@H](C)CCCCO[C@H]1CN(C)Cc1ccc(Cl)c(Cl)c1", "cytotoxicity call": "inactive"},
      {"smiles": "C[C@H]1CCCCO[C@H](CN(C)Cc2ccc(Cl)c(Cl)c2)[C@@H](C)CN([C@@H](C)CO)C(=O)c2cc(NC(=O)Nc3ccc(C(F)(F)F)cc3)ccc2O1", "cytotoxicity call": "inactive"},
      {"smiles": "C[C@H](CO)N1C[C@H](C)[C@H](CN(C)C(=O)C2CCCCC2)OCCCC[C@H](C)Oc2ccc(NC(=O)Nc3ccc(F)cc3)cc2C1=O", "cytotoxicity call": "inactive"},
      {"smiles": "CC(=O)OC1C(=O)C2(C)C(O)CC3OCC3(OC(C)=O)C2C(OC(=O)c2ccccc2)C2(O)CC(OC(=O)C(O)C(NC(=O)c3ccccc3)c3ccccc3)C(C)=C1C2(C)C", "note": "(centres undefined)", "cytotoxicity call": "active"},
      {"smiles": "COc1ccc(S(=O)(=O)Nc2cccc3c2O[C@@H](CN(C)C(=O)Nc2cccc4ccccc24)[C@H](C)CN([C@@H](C)CO)C3=O)cc1", "cytotoxicity call": "active"},
      {"smiles": "C[C@@H]1CCCCO[C@H](CN(C)Cc2ccc(Cl)c(Cl)c2)[C@@H](C)CN([C@H](C)CO)C(=O)c2cc(NC(=O)c3ccccc3)ccc2O1", "cytotoxicity call": "inactive"},
      {"smiles": "COCCNC(=O)C[C@@H]1CC[C@@H]2[C@H](COc3ccc(NS(=O)(=O)c4ccc(Cl)cc4)cc3C(=O)N2C)O1", "cytotoxicity call": "inactive"},
      {"smiles": "C[C@@H]1CCCCO[C@@H](CN(C)C(=O)C2CCCCC2)[C@@H](C)CN([C@@H](C)CO)C(=O)c2cc(NS(=O)(=O)c3ccc(Cl)cc3)ccc2O1", "cytotoxicity call": "inactive"},
      {"smiles": "COc1ccccc1CNC(=O)C[C@@H]1CC[C@H]2[C@@H](COC[C@@H](O)CN2C(=O)Nc2ccc(F)cc2)O1", "cytotoxicity call": "inactive"},
      {"smiles": "COc1ccsc1C(N)=O", "cytotoxicity call": "inactive"},
      {"smiles": "O=C(N[C@H]1CC[C@H](CCNS(=O)(=O)c2ccccc2)O[C@@H]1CO)c1cnccn1", "cytotoxicity call": "inactive"},
      {"smiles": "C[C@@H]1CCCCO[C@@H](CN(C)C(=O)Nc2cccc3ccccc23)[C@H](C)CN([C@H](C)CO)C(=O)c2cc(NS(=O)(=O)c3ccccc3)ccc2O1", "cytotoxicity call": "active"},
      {"smiles": "C[C@@H]1CN([C@H](C)CO)C(=O)c2cc(NC(=O)CCN3CCOCC3)ccc2O[C@@H]1CN(C)Cc1ccc2c(c1)OCO2", "cytotoxicity call": "inactive"},
      {"smiles": "C[C@@H]1CCCCO[C@H](CN(C)Cc2ccc(Cl)c(Cl)c2)[C@@H](C)CN([C@H](C)CO)C(=O)c2cc(NS(=O)(=O)c3ccc(F)cc3)ccc2O1", "cytotoxicity call": "inactive"},
      {"smiles": "CO[C@@H]1CN(C)C(=O)c2ccc(NS(=O)(=O)c3ccccc3)cc2OC[C@H](C)N(C(=O)NC(C)C)C[C@@H]1C", "cytotoxicity call": "inactive"},
      {"smiles": "N=C(N)Nc1nc(=O)c2ccccc2[nH]1", "cytotoxicity call": "inactive"},
      {"smiles": "CO[C@H]1CN(C)C(=O)c2ccc(NC(=O)CC(F)(F)F)cc2OC[C@H](C)N(S(=O)(=O)c2cn(C)cn2)C[C@H]1C", "cytotoxicity call": "inactive"},
      {"smiles": "C[C@@H]1CN([C@H](C)CO)C(=O)Cc2cc(NC(=O)CCC(F)(F)F)ccc2O[C@H]1CN(C)Cc1ccc(-c2ccccc2)cc1", "cytotoxicity call": "active"},
      {"smiles": "O=c1[nH]nc2ccccn12", "cytotoxicity call": "inactive"},
      {"smiles": "[Fe+3].CC/1=C(CCC(=O)O)/C/2=C/c3[nH]c(c(c3CCC(=O)O)C)/C=C/3\\N=C(/C=C/4\\N=C(\\C=C1/N2)C(=C4C)C=C)C(=C3C)C=C", "cytotoxicity call": "active"},
      {"smiles": "C[C@@H]1CN([C@H](C)CO)C(=O)Cc2cc(NC(=O)CCCCCC(=O)Nc3ccccc3N)ccc2O[C@H]1CN(C)C(=O)Nc1ccccc1", "cytotoxicity call": "inactive"},
      {"smiles": "C[C@@H]1CN([C@@H](C)CO)C(=O)c2cc(NC(=O)Nc3cccc4ccccc34)ccc2O[C@@H](C)CCCCO[C@H]1CN(C)Cc1ccccc1", "cytotoxicity call": "active"},
      {"smiles": "COc1c(O)cc2c(c1O)C1OC(CO)C(O)C(O)C1OC2=O", "note": "(centres undefined)", "cytotoxicity call": "inactive"},
      {"smiles": "Cc1ccc(S(=O)(=O)Nc2ccc3c(c2)C(=O)N([C@H](C)CO)C[C@H](C)[C@@H](CN(C)CC2CCCCC2)OCCCC[C@H](C)O3)cc1", "cytotoxicity call": "inactive"}
    ]}
  ]
}
